Experimental data from the supplement of paper PMC6411743.
± gives the standard deviation of the averaged measurements. The full data set covers some 6,200 targets. This sample favours those with the largest changes.

Compound: Nc1ncnc2c1ncn2[C@@H]1O[C@H](COP(=O)(O)OP(=O)(O)NP(=O)(O)O)[C@@H](O)[C@H]1O [adenylyl imidodiphosphate]
Experiment: NP40-soluble protein abundance relative to vehicle (solubility fold change) (ratio); higher = more soluble protein in presence of AMP-PNP
In short: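 Jurkat crude lysate (Dounce-homogenised) was treated with eight concentrations from 0.1 to 10 mM for 10 min at room temperature, then 3 min at 37 °C. It was solubilised with 0.8% NP40 and benzonase (60 min, 4 °C) and ultracentrifuged, and the supernatant was TMT-labelled for LC-MS/MS. Intensities were vsn-normalised, and the value is the fold change against the NP40-processed vehicle per replicate, from three independent experiments.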

Chain of UniProt Q9P1W8 (Q9P1W8 whole entry): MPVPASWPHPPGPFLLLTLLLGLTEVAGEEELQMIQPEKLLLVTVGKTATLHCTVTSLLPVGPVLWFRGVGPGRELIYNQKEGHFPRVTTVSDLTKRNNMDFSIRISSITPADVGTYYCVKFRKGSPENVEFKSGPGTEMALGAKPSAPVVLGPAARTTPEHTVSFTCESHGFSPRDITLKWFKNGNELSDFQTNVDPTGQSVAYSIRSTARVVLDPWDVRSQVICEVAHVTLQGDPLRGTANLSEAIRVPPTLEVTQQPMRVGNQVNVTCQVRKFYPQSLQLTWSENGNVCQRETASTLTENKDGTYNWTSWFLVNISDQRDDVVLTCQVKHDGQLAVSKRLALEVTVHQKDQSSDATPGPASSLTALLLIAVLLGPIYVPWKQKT
Chain of UniProt Q9GZY4 (Q9GZY4 whole entry): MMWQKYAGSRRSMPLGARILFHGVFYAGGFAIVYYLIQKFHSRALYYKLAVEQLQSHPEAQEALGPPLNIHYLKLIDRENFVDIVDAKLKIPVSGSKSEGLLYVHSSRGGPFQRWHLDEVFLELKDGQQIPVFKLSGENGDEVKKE
Chain of UniProt Q9NVM9 (Q9NVM9 whole entry): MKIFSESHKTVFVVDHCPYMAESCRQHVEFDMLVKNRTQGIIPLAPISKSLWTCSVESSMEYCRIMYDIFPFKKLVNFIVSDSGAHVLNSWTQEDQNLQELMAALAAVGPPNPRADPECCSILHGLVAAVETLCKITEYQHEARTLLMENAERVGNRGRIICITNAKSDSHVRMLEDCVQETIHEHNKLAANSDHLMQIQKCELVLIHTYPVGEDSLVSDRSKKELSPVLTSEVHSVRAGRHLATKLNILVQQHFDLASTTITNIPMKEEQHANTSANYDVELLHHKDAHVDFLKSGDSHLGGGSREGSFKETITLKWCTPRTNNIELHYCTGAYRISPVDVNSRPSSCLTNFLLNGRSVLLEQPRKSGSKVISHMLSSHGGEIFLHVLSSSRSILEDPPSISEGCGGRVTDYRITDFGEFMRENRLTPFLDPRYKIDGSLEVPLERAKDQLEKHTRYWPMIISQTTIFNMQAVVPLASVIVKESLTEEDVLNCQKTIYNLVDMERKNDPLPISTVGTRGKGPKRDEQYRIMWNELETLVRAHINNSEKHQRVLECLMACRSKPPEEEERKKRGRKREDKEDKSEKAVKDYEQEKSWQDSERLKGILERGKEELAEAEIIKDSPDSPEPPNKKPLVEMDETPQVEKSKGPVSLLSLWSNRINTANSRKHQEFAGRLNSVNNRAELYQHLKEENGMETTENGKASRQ
Chain of UniProt Q9UHV9 (Q9UHV9 whole entry): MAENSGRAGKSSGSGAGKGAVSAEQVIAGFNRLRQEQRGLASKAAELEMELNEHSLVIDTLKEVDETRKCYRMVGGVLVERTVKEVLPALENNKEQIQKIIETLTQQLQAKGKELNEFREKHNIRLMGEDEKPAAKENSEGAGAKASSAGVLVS
Chain of UniProt Q9UHP3 (Q9UHP3 whole entry): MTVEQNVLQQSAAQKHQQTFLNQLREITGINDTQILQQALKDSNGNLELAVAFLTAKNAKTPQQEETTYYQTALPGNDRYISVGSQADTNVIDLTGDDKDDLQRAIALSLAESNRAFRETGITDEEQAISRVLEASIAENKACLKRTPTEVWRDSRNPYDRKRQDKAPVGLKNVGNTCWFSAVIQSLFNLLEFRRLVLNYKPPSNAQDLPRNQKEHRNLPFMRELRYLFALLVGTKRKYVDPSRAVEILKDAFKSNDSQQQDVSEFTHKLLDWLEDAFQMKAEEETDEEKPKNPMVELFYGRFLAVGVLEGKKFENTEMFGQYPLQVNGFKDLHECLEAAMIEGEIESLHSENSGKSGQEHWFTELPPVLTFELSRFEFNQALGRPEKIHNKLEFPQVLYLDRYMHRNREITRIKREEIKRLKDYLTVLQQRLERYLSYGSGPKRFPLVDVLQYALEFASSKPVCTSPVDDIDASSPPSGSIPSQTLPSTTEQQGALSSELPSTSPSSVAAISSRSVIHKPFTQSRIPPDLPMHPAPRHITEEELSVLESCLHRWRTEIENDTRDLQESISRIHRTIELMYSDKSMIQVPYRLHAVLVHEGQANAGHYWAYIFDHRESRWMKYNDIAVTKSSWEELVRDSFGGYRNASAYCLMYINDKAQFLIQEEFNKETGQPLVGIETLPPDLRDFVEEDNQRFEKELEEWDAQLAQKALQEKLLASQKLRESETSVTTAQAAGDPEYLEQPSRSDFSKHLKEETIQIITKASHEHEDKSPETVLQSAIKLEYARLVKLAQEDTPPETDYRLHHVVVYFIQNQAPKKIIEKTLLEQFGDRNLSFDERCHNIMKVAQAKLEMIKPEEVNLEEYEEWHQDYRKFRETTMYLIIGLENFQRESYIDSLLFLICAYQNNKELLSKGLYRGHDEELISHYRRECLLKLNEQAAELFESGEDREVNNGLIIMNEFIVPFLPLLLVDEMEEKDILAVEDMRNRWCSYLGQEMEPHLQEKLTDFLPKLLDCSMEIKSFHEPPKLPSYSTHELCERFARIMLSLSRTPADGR
Chain of UniProt Q9NQ29 (Q9NQ29 whole entry): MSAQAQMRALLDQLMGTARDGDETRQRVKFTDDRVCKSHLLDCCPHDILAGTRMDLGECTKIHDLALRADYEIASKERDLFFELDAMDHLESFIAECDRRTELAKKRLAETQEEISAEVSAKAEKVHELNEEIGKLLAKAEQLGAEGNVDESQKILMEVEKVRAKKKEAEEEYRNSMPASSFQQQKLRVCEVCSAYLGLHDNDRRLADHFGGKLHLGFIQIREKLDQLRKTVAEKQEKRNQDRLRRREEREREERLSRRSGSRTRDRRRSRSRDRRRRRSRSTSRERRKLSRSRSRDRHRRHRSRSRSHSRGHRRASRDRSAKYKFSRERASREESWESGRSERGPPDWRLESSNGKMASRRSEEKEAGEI
Chain of UniProt Q9BRT2 (Q9BRT2 whole entry, one chain of several): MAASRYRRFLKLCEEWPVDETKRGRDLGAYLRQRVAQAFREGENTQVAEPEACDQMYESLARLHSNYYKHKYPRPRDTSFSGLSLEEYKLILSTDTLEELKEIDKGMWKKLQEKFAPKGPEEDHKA
Chain of UniProt Q96CN5 (Q96CN5 whole entry): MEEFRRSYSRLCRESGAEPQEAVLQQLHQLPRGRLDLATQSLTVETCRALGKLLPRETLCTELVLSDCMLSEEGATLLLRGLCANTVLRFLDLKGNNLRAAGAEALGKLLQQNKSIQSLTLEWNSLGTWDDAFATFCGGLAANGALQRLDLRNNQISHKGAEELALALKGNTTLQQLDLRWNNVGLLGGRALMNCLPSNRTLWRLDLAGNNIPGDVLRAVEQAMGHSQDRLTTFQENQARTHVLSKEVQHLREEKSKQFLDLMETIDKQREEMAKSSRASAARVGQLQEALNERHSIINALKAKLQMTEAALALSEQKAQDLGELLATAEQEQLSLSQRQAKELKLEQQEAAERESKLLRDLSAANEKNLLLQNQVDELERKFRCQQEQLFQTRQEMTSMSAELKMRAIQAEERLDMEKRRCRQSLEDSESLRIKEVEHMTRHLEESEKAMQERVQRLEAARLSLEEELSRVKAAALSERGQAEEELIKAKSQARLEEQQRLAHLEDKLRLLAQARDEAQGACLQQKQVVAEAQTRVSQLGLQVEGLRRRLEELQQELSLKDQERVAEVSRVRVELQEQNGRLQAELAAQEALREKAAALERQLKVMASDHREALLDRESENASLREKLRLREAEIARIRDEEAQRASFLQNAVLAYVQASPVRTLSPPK
Chain of UniProt Q9H668 (Q9H668 whole entry): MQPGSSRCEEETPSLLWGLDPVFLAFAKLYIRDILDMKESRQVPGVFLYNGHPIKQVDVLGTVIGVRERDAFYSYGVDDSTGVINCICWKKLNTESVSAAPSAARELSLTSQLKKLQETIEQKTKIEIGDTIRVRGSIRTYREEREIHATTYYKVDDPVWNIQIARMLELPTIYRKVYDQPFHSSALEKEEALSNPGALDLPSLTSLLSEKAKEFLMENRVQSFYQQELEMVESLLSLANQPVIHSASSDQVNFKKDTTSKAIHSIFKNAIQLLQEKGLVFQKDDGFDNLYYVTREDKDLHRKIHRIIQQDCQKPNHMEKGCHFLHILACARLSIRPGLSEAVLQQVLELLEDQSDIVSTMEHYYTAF
Chain of UniProt Q9BV79 (Q9BV79 whole entry): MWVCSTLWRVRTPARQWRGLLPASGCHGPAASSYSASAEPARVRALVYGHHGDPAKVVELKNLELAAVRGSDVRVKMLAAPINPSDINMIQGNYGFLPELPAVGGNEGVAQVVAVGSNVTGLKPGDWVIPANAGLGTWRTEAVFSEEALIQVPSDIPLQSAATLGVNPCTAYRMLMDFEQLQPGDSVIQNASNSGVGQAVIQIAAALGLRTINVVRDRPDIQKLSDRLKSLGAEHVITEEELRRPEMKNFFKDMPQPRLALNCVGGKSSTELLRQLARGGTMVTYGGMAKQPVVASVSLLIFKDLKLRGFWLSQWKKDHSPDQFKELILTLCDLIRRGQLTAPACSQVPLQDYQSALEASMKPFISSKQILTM
Chain of UniProt Q9H9E1 (Q9H9E1 whole entry): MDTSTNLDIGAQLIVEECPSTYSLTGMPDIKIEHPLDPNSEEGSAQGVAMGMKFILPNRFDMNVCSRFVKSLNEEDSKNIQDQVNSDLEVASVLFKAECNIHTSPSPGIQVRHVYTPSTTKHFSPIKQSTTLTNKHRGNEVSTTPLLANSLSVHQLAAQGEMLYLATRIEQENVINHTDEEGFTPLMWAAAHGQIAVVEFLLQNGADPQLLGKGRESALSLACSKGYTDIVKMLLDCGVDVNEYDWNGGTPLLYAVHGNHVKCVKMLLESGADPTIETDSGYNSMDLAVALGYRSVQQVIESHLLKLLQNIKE

Target	NP40-soluble protein abundance (concentration: 1mM)	NP40-soluble protein abundance (concentration: 2mM)	NP40-soluble protein abundance (concentration: 4mM)	NP40-soluble protein abundance (concentration: 6mM)	NP40-soluble protein abundance (concentration: 8mM)	NP40-soluble protein abundance (concentration: 10mM)
UniProt Q9NQ29|Q9NQ29-3|Q9NQ29-2	1.02 ± 0.04	1.13 ± 0.12	1.11 ± 0.055	1.15 ± 0.027	1.15 ± 0.091	1.35 ± 0.098
MECR (UniProt Q9BV79)	1.04 ± 0.021	1.21 ± 0.051	1.07 ± 0.011	1.04 ± 0.024	1.048 ± 0.0045	1.05 ± 0.03
UniProt Q9BRT2|V5IRT4	1.03 ± 0.022	1.13 ± 0.11	1.03 ± 0.016	1.0141 ± 0.00091	1.025 ± 0.0039	1.011 ± 0.0053
UniProt Q9GZY4	0.995 ± 0.024	0.939 ± 0.041	1.01 ± 0.022	0.977 ± 0.015	0.9936 ± 0.0057	1.01 ± 0.051
SMARCD1 (UniProt Q96GM5)	1.01 ± 0.085	0.97 ± 0.12	1.03 ± 0.11	1.01 ± 0.12	1.03 ± 0.12	1.01 ± 0.12
UniProt Q9NVM9	1.03 ± 0.027	1.02 ± 0.04	1.05 ± 0.033	1.02 ± 0.069	1.03 ± 0.075	1.03 ± 0.063
UniProt Q9P1W8|Q9P1W8-2	0.9928 ± 0.0047	1.04 ± 0.041	1.02 ± 0.018	1.0109 ± 0.00039	1.0171 ± 0.00063	1.024 ± 0.0042
UniProt Q9H668	0.991 ± 0.028	0.97 ± 0.028	0.985 ± 0.027	0.995 ± 0.018	0.985 ± 0.044	0.963 ± 0.024
LRRC45 (UniProt Q96CN5)	0.977 ± 0.065	0.919 ± 0.029	0.969 ± 0.022	0.97 ± 0.015	1 ± 0.032	0.956 ± 0.03
MRPL9 (UniProt Q9BYD2)	1.04 ± 0.13	0.967 ± 0.13	1.03 ± 0.075	0.982 ± 0.09	1.01 ± 0.072	0.972 ± 0.15
UniProt Q9UPT9|Q9UPT9-2	0.953 ± 0.022	0.953 ± 0.035	0.96 ± 0.025	0.922 ± 0.027	0.936 ± 0.021	0.922 ± 0.02
PFDN2 (UniProt Q9UHV9)	1.05 ± 0.084	1.11 ± 0.11	0.986 ± 0.062	0.928 ± 0.1	0.85 ± 0.016	0.941 ± 0.083
ANKRA2 (UniProt Q9H9E1)	0.912 ± 0.057	0.91 ± 0.023	0.911 ± 0.025	0.97 ± 0.087	0.99 ± 0.058	0.963 ± 0.05
UniProt Q9UHP3|Q9UHP3-1|Q9UHP3-3	0.966 ± 0.013	0.997 ± 0.015	0.975 ± 0.026	0.963 ± 0.023	0.964 ± 0.013	0.971 ± 0.024
